COUP-TFII inh: blocks human COUP-TFII nuclear receptor. actives 0.7% (n = 370,000). inhibition, % at 8.6 µM. AID 686940. HEK293T NGFI-A luciferase reporter, luminescence. P24468;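 active = inhibition above a per-plate cutoff, mean inhibition of test wells between control levels plus 3 SD, cut at about 38% in these data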;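 also: cells cotransfected with COUP-TFII expression vector driving the NGFI-A reporter; 0% = median of COUP-TF2 test wells and 100% = reporter-only cells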
Target sequence (P24468 whole entry, looked up): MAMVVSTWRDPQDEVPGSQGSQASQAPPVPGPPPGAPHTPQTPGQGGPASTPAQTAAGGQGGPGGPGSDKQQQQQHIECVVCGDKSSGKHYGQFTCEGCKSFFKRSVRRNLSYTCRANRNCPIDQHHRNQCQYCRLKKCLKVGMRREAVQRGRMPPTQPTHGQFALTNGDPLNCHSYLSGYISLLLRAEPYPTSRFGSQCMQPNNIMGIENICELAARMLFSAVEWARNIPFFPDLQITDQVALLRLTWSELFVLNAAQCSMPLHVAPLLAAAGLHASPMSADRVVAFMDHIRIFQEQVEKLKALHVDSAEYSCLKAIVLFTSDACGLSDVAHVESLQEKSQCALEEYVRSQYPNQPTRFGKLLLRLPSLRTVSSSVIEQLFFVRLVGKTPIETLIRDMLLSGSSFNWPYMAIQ
NCOA3 inh: human NCOA3 inhibition. Q9Y6Q9. inhibition, % at 3.6 µM. HEK293 GAL4-SRC3 luciferase reporter, luminescence. actives 0.17% (n = 360,000);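 active = inhibition above a per-campaign cutoff, the mean of all compounds plus 3 SD, cut at about 60% in these data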;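 also: 0% = DMSO-treated cells and 100% = gossypol-treated cells at 36 µM; higher means less SRC3-driven luciferase light from the GAL4 reporter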
NR5A2 inv ag: inverse agonists of human LRH-1 (NR5A2) | HEK293T StAR-luciferase reporter, LRH-1 transfected, 24 h | inhibition, % at 3.6 µM | O00482 | AID 602396 | actives 0.13% (n = 360,000);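 active = inhibition above the mean inhibition of all tested compounds plus 3 SD, cut at about 73% in these data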;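 also: 0% = DMSO wells and 100% = reporter-only cells lacking LRH-1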
NCOA2 inhibitor: inhibits human steroid receptor coactivator 2 | Q15596 | HEK293 GAL4-SRC2 luciferase reporter, luminescence | inhibition, % at 9 µM | actives 0.17% (n = 370,000);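 active = inhibition above the mean inhibition of all tested compounds plus 3 SD, set per campaign, cut at about 52% in these data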;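 also: 0% = DMSO treated cells and 100% = cells given Gossypol at 36 µM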
NCOA1 inh: human NCOA1 inhibition | Q15788 | HEK293 GAL4-SRC1 luciferase reporter, luminescence | inhibition, % at 3.6 µM | actives 0.12% (n = 360,000) | AID 588354;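 active = inhibition above the campaign mean plus 3 SD, with each screening campaign given its own cutoff, cut at about 60% in these data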;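 also: 0% = DMSO treated cells and 100% = gossypol at 36 µM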
VP16 Luc counter: VP16 inhibition counter-screen for COUP-TFII | shares compounds with COUP-TFII inh | HEK293 Gal4-VP16 luciferase reporter, luminescence | inhibition, % at 8.5 µM | actives 25% (n = 2,500) | AID 687007; in the data active = inhibition above about 13%
COUP-TFII conf: confirmation of human COUP-TFII (NR2F2) inhibitors; shares compounds with COUP-TFII inh; HEK293 NGFI-A luciferase reporter, luminescence; inhibition, % at 8.5 µM; actives 45% (n = 2,500);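 active = mean inhibition over three repeats above a set limit taken from the earlier primary screen, cut at about 38% in these data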;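 also: 100% = cells given the luciferase reporter alone without the COUP-TF2 vector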
The depositor's hits bear a star; / = not tested or not shown; ! = not active in a repeat. An excerpt weighted towards active compounds, which were near 0.81% of everything screened.

SMILES	COUP-TFII inh	NCOA3 inh	NR5A2 inv ag	NCOA2 inhibitor	NCOA1 inh	VP16 Luc counter	COUP-TFII conf
Cc1ccc(-n2nc3c(=O)n(C(C)C(=O)NCCC4=CCCCC4)nc(C)c3c2C)cc1 (centres undefined)	71.0*	34.5	39.2	37.6	12.6	3.9	61.9*
O=C(Nc1cccc(-c2ccc(N3CCCCC3)nn2)c1)C(F)(F)F	19.9	-60.2	-58.4	14.4	-36.3	/	/
CCn1nc(C)c(CNC(=O)c2cc(COc3ccc(F)cc3Cl)on2)c1C	41.1*	41.9	11.0	32.7	27.2	8.9	43.9*
CNC(=O)c1ccc(CN(C)C(=O)/C=C/c2ccc(S(=O)(=O)N3CCCCCC3)cc2)cc1	18.9	9.9	-1.2	-5.1	8.4	/	/
CCCCNC(=O)N1CCC(c2nc3ccc(Cl)cc3[nH]2)CC1	0.8	/	/	3.8	/	/	/
COc1cc2ccccc2cc1C(=O)O	1.1	8.6	-4.7	-38.2	1.3	/	/
COc1ccccc1NS(=O)(=O)c1ccc(C)c(NC(=O)c2ccc(S(=O)(=O)N3CCCCCC3)cc2)c1	41.2*	26.1	-19.8	14.4	12.6	2.1	29.5
CC(=O)c1cccc(NC(=O)C2Cc3c(-c4cccc(C(C)=O)c4)ccnc3O2)c1 (centres undefined)	48.0*	7.1	3.2	-21.0	16.2	4.6	15.7
N=c1c2c(n(Cc3ccc(Cl)c(Cl)c3)c3c1CCC3)CCCC2	63.7*	67.7*	95.7*	-45.8	62.9*	16.5*	46.6*
CN(CC(=O)Nc1ccccc1Cl)C(=O)c1cccc(S(=O)(=O)N2CCN(c3ccc(F)cc3)CC2)c1	30.4	10.6	28.2	18.6	3.8	/	/
Cc1cc(C2=NNC(=NC3CC3)SC2)c(C)n1-c1ccccc1	52.4*	86.4*	76.5*	79.6*	83.5*	70.6*	106.0*
CC(=O)c1cccc(NS(=O)(=O)c2ccc(C(=O)Nc3ccccc3)cc2)c1	49.2*	30.7	26.9	19.9	-16.7	12.2	48.3*
Cc1cc(C(=O)O)c(C)o1	-17.2	/	/	-13.0	/	/	/
COc1cc(NC(=O)c2c(-c3ccccc3Cl)noc2C)c2ncccc2c1	22.9	6.4	-4.1	-27.3	4.7	/	/
O=C(NC1CCN(Cc2ccccc2)CC1)c1cccc(S(=O)(=O)Nc2ccc(F)cc2)c1	54.6*	20.8	24.2	15.9	15.8	3.0	34.1
CCCN1CCCCC(NC(C)=O)C1=O (centres undefined)	-12.3	/	/	-5.0	/	/	/
Cc1ccc(C(=O)Nc2cc(C(C)C)c(O)c(C(C)C)c2)cc1	45.9*	-2.7	-8.8	21.8	1.9	-4.5	2.1
Cc1ccc2nc(NC(=O)c3ccccn3)sc2c1	58.2*	12.0	-7.4	27.9	-6.3	9.7	27.6
O=C(Nc1cnn(Cc2ccc(Cl)cc2)c1)c1ccc([N+](=O)[O-])cc1	3.4	-2.8	36.4	20.5	1.3	/	/
COc1ccc(N(C(C)C(=O)N2CCCC2)S(C)(=O)=O)cc1 (centres undefined)	-7.6	-11.8	-0.4	10.8	5.3	/	/
O=C(Nc1ccc(Oc2ccccc2)cc1)c1csc([C@@H]2O[C@H](CO)[C@@H](O)[C@H]2O)n1	65.8*	-14.5	37.4	27.8	32.6	7.1	50.8*
O=C(/C=C/c1ccc(O)cc1)c1ccccc1	-22.5	-14.9	-22.2	-42.3	-44.1	/	/
CC(C)(C)NC(=O)CSc1nc2ccc(NC(=O)CSc3nnnn3Cc3ccccc3)cc2s1	66.8*	37.6	38.3	11.4	33.5	2.3	51.2*
COc1ccc(S(=O)(=O)N2CCN(CCOc3ccc(Br)cc3)CC2)cc1OC	60.4*	6.8	6.9	31.1	15.9	-13.3	27.1
O=c1[nH]c2ccc(S(=O)(=O)N3CCCC3)cc2o1	2.9	/	/	12.7	/	/	/
SMILES	COUP-TFII inh	NCOA3 inh	NR5A2 inv ag	NCOA2 inhibitor	NCOA1 inh	VP16 Luc counter	COUP-TFII conf
CC(C)(C)OC(=O)CNC(=O)c1nc[nH]c1C(=O)NCc1ccc(CNC(=O)OC(C)(C)C)cc1	12.8	-2.1	12.0	-10.6	7.3	/	/
Cc1cc(NC2CCCC2)n2ncc(-c3ccccc3)c2n1	47.5*	-2.0	36.4	34.0	31.3	-20.5	51.8*
COCC1CCN(C(=O)c2cc(COc3ccc(F)cc3Cl)on2)C1 (centres undefined)	-11.5	-55.8	-48.6	-21.9	-17.3	/	/
O=C(CCSc1ccccc1)Nc1ccc(S(=O)(=O)N2CCOCC2)cc1	2.4	-16.4	-19.5	-7.6	-4.1	/	/
CS(=O)(=O)N(CC(=O)NCCSc1ccccc1)c1ccc2c(c1)OCO2	37.9*	-9.6	-11.5	9.3	12.7	-8.7	-7.4
CC(=O)c1cccc(NS(=O)(=O)c2ccc(-c3cnc(C4CC4)o3)cc2)c1	44.4*	27.7	36.8	15.4	16.1	2.7	47.1*
COc1ccc(CCNC(=O)c2ccc3c(c2)ncn3C2CCCCC2)cc1	-11.6	/	/	-5.8	/	/	/
C[C@@H](O[Si](c1ccccc1)(c1ccccc1)C(C)(C)C)[C@H]1C(=O)N[C@H](Cc2cn(S(=O)(=O)c3ccccc3)c3ccccc23)C(=O)N1C	29.9	/	/	/	/	/	/
O=C(NCc1ccccc1)Nc1ccccc1C(=O)N1CCCC1	-6.1	/	/	11.4	/	/	/
O=S1(=O)c2ccc(N3CC[C@H](O)C3)cc2OCCCN1C1CC1	-2.0	/	/	17.4	/	/	/
Cc1ccc(/C=C2\SC(=S)N(CCCC(=O)Nc3ccccn3)C2=O)cc1	81.0*	57.4	41.9	89.3*	47.9	40.1*	35.1
CC(C)=CCC/C(C)=C/C[C@]12C[C@H](C(=O)O)N(C(=O)OC(C)(C)C)[C@@H]1N(C(=O)OC(C)(C)C)c1ccccc12	13.0	/	/	/	/	/	/
Cc1[nH]c2ccccc2c1CC(=O)Nc1ccc(Nc2cccnc2)c(-c2ccc(Oc3ccccc3)cc2)c1	12.4	/	/	6.7	/	/	/
COc1ccc(CN(C)c2ccc(S(=O)(=O)N3CCN(C)CC3)cc2[N+](=O)[O-])cc1OC	69.6*	18.2	30.1	16.4	11.1	-0.9	67.2*
CCc1ccc(CN(C)C(=O)c2cc(COc3cccc4cnccc34)on2)cc1	66.4*	33.7	37.3	17.7	14.5	-7.2	57.5*
CCC1C(=O)C(C)(C)C(=O)OC1c1ccc([N+](=O)[O-])cc1 (centres undefined)	6.8	-23.1	-2.1	-0.5	-9.8	/	/
Cc1cc(/C=C2\SC(=O)N(C)C2=O)c(C)n1-c1ccc(O)cc1	50.3*	4.6	9.5	4.4	24.7	-78.0	23.1
COc1ccc(C(=O)N2CCC(N3CCN(c4ccccc4)CC3)CC2)cc1OC	-4.4	9.9	10.9	10.0	19.5	/	/
CC(C)NC(=O)C1(C)CCCCN1Cc1ccc(OCc2ccccc2)cc1 (centres undefined)	40.5*	12.9	29.0	18.4	-0.1	-16.6	14.2
O=C1C(Nc2cccc(O)c2)=C(N2CCCCC2)C(=O)c2ccccc21	-8.8	-24.2	15.8	-4.2	-4.8	/	/
COc1ccccc1C(=O)Nc1nc2ccccc2s1	90.8*	73.7*	66.1	86.5*	70.7*	78.4*	96.8*

High-throughput results deposited in PubChem BioAssay by The Scripps Research Institute Molecular Screening Center.
